In all, about 6,200 compounds went through this assay and about 2,900 (47%) were called active. Cut-off read from the data, not from the text of the source: active = inhibition above about 50%; inactive = the rest. So high a share suggests a set chosen from earlier hits. Some of the results follow.

A short description of this assay: Mycobacterium tuberculosis growth inhibition, primary screen (AID 1259343). The settings on record: inhibition: at 10 µM, stronger effect = higher value; outcome: 10 uM.
As usually defined, the inhibition is the change of the read-out against control, counted positive when it falls. Regarding `NC(=S)NN=Cc1ccc(C2C=CCC2)s1` (configuration not stated), the inhibition was 84.9% (active).
In the case of `O=C1NC(=NN=Cc2cccnc2)SC1Cc1ccc(SC(F)F)cc1` (configuration not stated), the inhibition was 35.2% (inactive).
With `N#CC(=Cc1ccccc1I)c1nc(-c2ccccc2)cs1`, the inhibition was 10.6% (inactive).
In the case of `OCC#Cc1csc(CN2CCN(c3nccc4ccccc34)CC2)c1`, the inhibition is 51.9% (active).
In the case of `c1ccc(OCc2noc(CN3CC[C@@H]4CCCC[C@H]4C3)n2)cc1` it was 66.7% (active).
Regarding `CCCc1nc(C(=O)N2CCOC(c3ccc(Cl)cc3)C2)cs1` (configuration not stated), the inhibition was 28.4% (inactive).
Next, `Nc1ncc(Cc2cc(Cl)ccc2Cl)s1`: -17.2% (inactive); `Cc1ccc(CNC(=O)CN2CCc3sccc3C2C)cc1` (configuration not stated): 27% (inactive); `CCCCC(CC)CN=C(N)NC(N)=NCCCCCCN=C(N)NC(N)=NCC(CC)CCCC` (configuration not stated): 94.5% (active).
Take `CC(C)c1cc(=O)[nH]c(-n2nc(-c3cccs3)cc2NC(=O)Cc2ccc(F)cc2)n1`: the inhibition is 6.65% (inactive).
Next, `O=C(Cc1ccccc1Cl)NCc1cc(F)cc(F)c1`: 24% (inactive).
In the case of `CC(NC(=O)c1ccc(Cl)c([N+](=O)[O-])c1)c1ccccc1` (configuration not stated) it was 100% (active); in that of `Clc1ccc(-c2csc(NCC3CCCO3)n2)c(Cl)c1` (configuration not stated), 77.3% (active).
Next, `Oc1ccc2ccccc2c1C=NNc1nnc(-c2ncc[nH]2)c2ccccc12`: 99% (active).
With `COc1ccccc1CN(Cc1cccc(C(F)(F)F)c1)Cc1nc(C(=O)O)co1`, the inhibition was 9.16% (inactive).
For `COc1ccc(NC(=O)c2sc(=O)n(Cc3ccc(OC(F)(F)F)cc3)c2C)cc1`, the inhibition is 55.9% (active).
Take `CCc1nc2cc(NC(=O)CC3CCCCC3)ccc2o1`: the inhibition is 89.5% (active).
In the case of `C=CCSc1nnc2c3ccccc3n(CC=C)c2n1`, the inhibition was 28.1% (inactive).
With `CSC1(CNc2ccc(Br)cn2)CCOCC1`, the inhibition was 57.5% (active).
In the case of `Brc1cc2c(cc1Cn1nnc(-c3cccs3)n1)OCO2`, the inhibition is -19.9% (inactive).
Next, `O=C(Nc1ccc(C(=O)O)c(O)c1)c1cc(Cl)cc(Cl)c1`: 25.6% (inactive); `CCOC(=O)c1ccc(N2CN=c3sc(=Cc4ccccc4)c(=O)n3C2)cc1`: 88.9% (active).
Next, `O=C(NCCc1cccs1)C(=O)NCc1cccc(F)c1`: 45.4% (inactive); `O=C(Nc1ccc(Oc2cccnc2)cc1)C1CCN(Cc2nccs2)CC1`: 88.5% (active); `CC(NC(=O)Nc1cccnc1N1CCCC1)c1ccn(C)c1` (configuration not stated): -18.1% (inactive).
Next, `CNc1cc(C(=O)NS(=O)(=O)c2ccccc2)cc(Cl)n1`: 55.1% (active); `Fc1ccc(C2C=C(c3cccs3)Nc3nnnn32)cc1` (configuration not stated): 51% (active); `COCCOc1ccc(CNS(=O)(=O)c2ccc(F)c(Cl)c2)cc1`: 30.9% (inactive).
Take `Oc1ccccc1CN1CCCn2cccc2C1c1cccc(C(F)(F)F)c1` (configuration not stated): the inhibition is 22.1% (inactive).
Next, `CC1CCc2nc(C(C#N)=Cc3cccs3)sc2C1` (configuration not stated): -38.8% (inactive).
For `CCCNc1ncnc2c1c(-c1ccccc1)cn2-c1ccccc1`, the inhibition was 95.8% (active).
Regarding `CC(C)c1cccc(-c2nc3c(NCCc4ccncc4)nccc3[nH]2)c1`, the inhibition is 51.9% (active).
`Nc1[nH]c(N=Nc2nc3c(s2)CCCC3)c2ccccc12`: the inhibition was -27.1% (inactive).
Regarding `NCC[C@H](O)C(=O)N[C@@H]1C[C@H](N)[C@@H](O[C@H]2O[C@H](CN)[C@@H](O)[C@H](O)[C@H]2O)[C@H](O)[C@H]1O[C@H]1O[C@H](CO)[C@@H](O)[C@H](N)[C@H]1O`, the inhibition was 98.7% (active).
On to `COc1cc(C(CC(=O)c2ccc(Cl)cc2)SCCO)cc(OC)c1OC` (configuration not stated), for which the inhibition was 7.8% (inactive).
Next, `N#CC(C#N)=Cc1ccc(-c2ccc(F)cc2)o1`: -20.9% (inactive).
Turning to `CCCc1cc(=O)[nH]c(SCCOc2ccc(Br)cc2)n1`, the inhibition is 18.1% (inactive).
For `COc1cc(C=NN=c2sc3ccccc3n2C)cc(OC)c1O`, the inhibition is 68.8% (active).
As for `O=S(=O)(Nc1c(F)cccc1F)c1c(Cl)cccc1Cl`, the inhibition was 78.8% (active).
Consider `CNc1ncc(CN(C)c2nccc(CCC(F)(F)F)n2)cn1`, for which the inhibition is 55.3% (active).
Next, `CCCc1nn(-c2cccc(Cl)c2)c([O-])c1C1=C([n+]2cccc(CC)c2)C(=O)N(CC(C)C)C1=O`: 41.4% (inactive); `CNc1ccc(C(=O)N2CCOC(COc3ccc(Cl)c(C)c3)C2)cc1` (configuration not stated): 53% (active); `O=S(=O)(NCC1CCC(c2ccccc2)CC1)C1CCOCC1` (configuration not stated): -0.68% (inactive).
For the molecule `O=C(NCCOc1cccc(C(F)(F)F)c1)c1ccc(Cl)c([N+](=O)[O-])c1`, the inhibition is 54.2% (active).
For the molecule `CCc1cc(OCCCCn2cnc3ccccc3c2=O)ccc1Cl`, the inhibition is 64.6% (active).
Next, `CC1CCc2nc(NC(=O)CSC(=S)N3CCCCC3C)sc2C1` (configuration not stated): 32.5% (inactive); `CCOC(=O)C1CCN(C2CCN(c3nncc(-c4ccccc4)n3)CC2)CC1`: -15.5% (inactive); `CC(C)CCNC(=O)c1csc(-c2ccccc2)n1`: -48.7% (inactive).
In the case of `N#Cc1ccc(-c2ccc(O)cc2)cc1` it was 96.9% (active).
As for `COc1ccc(N2CCN(C(=O)CCl)CC2)cc1`, the inhibition was 77.2% (active).
`CC(NCc1ccc(C(C)(C)C)cc1)c1ccc(S(C)(=O)=O)cc1` (configuration not stated): the inhibition was 59.5% (active).
`O=C(Nc1cccc2cccnc12)N1CCCC1C1CCCC1` (configuration not stated): the inhibition was 27.2% (inactive).
`c1ccc2c(c1)oc1c(NC3CCCCC3)ncnc12`: the inhibition is -31.2% (inactive).
In the case of `C=CCNc1nnc(Sc2ncccc2[N+](=O)[O-])s1`, the inhibition is 98.3% (active).
On to `Nc1nc(-c2ccc(F)cc2F)cs1`, for which the inhibition was 33.6% (inactive).
In the case of `O=C(CS(=O)CCOc1cccc(Br)c1)NCC1CCCCC1` (configuration not stated) it was 12.5% (inactive); in that of `c1ccc(NC2CCCN(Cc3ccc4nsnc4c3)C2)cc1` (configuration not stated), 65.6% (active); in that of `CCCCC1C=CCN1C(=O)c1c(O)cccc1O` (configuration not stated), 3.76% (inactive).
Consider `COc1ccccc1-c1c(C)nn2c(NC(C)c3ccccc3)cc(C)nc12` (configuration not stated), for which the inhibition is 5.58% (inactive).
With `Fc1ccc(-c2nnn(CCCc3n[nH]c(Cc4ccccc4)n3)n2)cc1`, the inhibition was 37.6% (inactive).
Turning to `Clc1ccc(C2CC(c3ccc(Cl)cc3)n3ncnc3N2)cc1` (configuration not stated), the inhibition is -10.5% (inactive).
In the case of `O=C(c1c(-c2ccc(Br)cc2)c2ccccc2[nH]c1=O)C(F)(F)F` it was 18.7% (inactive).

The record behind these values is PubChem BioAssay AID1259343 (VanderVen Lab, College of Veterinary Medicine, Cornell …, 2017).
